About 8,800 targets were measured; listed, in parts, are those with a hit and a random draw of the rest. About 0.5% of all pairs of compound and target were hits. A number with no mark means an inactive call.
compound: O=C(O)c1ccc2c(c1)nc(Nc1cccc(Cl)c1)c1ccncc12 [silmitasertib]; assay: log2 fold change, soluble protein after heating vs DMSO (PISA); higher = thermal stabilisation; K562 lysate, 10 uM; active = over 0.2 and 3.5 SD of the protein, either way, in both replicates (recomputed)
In short: (§1)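 Following dounce homogenisation of K562 pellets in PBS pH 7.4 with 1 mM MgCl2, crude extract at 1 mg/mL protein was incubated for 30 min with 10 μM compound. Aliquots were then heated for 3 min over 48°C-58°C and pooled, NP-40 was added to 0.5% at 4°C, and soluble protein was recovered as the supernatant at 21,000xg for 90 min. Channel-sum-equalised TMTpro 16plex LC-MS/MS quantified this protein. Each value, from duplicates, is a log-two fold change in thermal stability relative to solvent controls.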

Chain of UniProt O75208 (O75208 whole entry, looked up): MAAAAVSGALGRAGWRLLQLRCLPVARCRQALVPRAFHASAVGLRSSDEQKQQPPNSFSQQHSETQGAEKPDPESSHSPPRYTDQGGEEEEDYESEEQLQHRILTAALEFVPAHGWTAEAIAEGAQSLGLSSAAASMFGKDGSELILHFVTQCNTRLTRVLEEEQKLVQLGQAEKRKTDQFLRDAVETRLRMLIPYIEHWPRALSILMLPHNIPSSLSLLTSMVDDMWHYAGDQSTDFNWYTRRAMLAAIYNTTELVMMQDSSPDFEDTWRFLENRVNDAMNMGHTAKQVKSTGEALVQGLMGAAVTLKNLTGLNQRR
Chain of UniProt Q1MSJ5 (Q1MSJ5 whole entry, looked up): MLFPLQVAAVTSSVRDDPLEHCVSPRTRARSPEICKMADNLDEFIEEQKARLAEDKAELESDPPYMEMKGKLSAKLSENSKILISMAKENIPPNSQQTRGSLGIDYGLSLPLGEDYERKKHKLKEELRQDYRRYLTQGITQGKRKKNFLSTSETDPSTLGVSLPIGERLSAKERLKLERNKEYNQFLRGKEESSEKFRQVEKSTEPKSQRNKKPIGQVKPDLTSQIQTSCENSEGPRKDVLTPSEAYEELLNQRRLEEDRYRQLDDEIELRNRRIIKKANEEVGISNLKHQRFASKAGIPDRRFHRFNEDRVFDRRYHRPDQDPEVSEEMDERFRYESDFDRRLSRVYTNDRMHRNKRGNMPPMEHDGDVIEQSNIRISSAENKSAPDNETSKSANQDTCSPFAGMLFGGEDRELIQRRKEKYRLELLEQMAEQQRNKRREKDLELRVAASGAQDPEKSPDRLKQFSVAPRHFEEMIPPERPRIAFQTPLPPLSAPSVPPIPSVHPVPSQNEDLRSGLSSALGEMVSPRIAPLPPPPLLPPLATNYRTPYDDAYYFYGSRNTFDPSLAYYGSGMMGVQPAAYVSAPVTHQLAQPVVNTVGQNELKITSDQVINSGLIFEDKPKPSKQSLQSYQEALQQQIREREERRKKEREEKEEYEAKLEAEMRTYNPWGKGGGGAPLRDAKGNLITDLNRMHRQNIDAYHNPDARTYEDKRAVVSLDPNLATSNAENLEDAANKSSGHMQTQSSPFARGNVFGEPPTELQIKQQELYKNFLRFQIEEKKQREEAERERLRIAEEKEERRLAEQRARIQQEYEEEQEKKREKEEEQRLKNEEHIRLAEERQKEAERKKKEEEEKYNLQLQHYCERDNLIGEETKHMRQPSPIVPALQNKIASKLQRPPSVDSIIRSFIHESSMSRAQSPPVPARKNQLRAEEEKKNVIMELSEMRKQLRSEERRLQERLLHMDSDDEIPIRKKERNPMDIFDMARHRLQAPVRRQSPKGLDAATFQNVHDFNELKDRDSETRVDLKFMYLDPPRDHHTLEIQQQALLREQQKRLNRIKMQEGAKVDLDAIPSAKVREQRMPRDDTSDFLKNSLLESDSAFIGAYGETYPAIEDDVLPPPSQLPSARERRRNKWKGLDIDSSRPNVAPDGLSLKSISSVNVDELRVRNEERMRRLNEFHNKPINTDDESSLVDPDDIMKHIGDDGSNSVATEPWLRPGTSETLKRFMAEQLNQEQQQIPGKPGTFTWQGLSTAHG
Chain of UniProt Q8TDD1 (Q8TDD1 whole entry, looked up): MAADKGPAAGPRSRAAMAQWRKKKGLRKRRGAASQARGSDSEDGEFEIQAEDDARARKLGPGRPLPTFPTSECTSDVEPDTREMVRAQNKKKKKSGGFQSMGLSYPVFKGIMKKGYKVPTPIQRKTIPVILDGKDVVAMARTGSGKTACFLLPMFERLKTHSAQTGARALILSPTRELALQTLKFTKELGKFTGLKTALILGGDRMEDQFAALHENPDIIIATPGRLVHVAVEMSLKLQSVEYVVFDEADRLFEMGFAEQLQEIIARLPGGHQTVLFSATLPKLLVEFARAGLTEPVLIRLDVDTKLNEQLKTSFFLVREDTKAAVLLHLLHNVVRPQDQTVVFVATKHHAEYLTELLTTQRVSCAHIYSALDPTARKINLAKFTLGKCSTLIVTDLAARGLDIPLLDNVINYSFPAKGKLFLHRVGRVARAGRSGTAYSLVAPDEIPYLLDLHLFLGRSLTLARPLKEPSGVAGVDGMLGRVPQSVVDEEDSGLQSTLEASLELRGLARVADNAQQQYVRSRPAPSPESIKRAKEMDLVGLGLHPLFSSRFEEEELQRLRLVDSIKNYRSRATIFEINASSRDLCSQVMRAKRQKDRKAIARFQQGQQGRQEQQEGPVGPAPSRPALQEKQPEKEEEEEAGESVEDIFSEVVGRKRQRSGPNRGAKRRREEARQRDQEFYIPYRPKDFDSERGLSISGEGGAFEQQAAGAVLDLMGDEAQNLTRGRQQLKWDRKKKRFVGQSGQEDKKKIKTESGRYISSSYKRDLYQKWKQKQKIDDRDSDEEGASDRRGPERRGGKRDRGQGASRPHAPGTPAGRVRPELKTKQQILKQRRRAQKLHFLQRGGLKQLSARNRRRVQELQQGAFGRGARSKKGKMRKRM
Chain of UniProt Q8IWV2 (Q8IWV2 whole entry, looked up): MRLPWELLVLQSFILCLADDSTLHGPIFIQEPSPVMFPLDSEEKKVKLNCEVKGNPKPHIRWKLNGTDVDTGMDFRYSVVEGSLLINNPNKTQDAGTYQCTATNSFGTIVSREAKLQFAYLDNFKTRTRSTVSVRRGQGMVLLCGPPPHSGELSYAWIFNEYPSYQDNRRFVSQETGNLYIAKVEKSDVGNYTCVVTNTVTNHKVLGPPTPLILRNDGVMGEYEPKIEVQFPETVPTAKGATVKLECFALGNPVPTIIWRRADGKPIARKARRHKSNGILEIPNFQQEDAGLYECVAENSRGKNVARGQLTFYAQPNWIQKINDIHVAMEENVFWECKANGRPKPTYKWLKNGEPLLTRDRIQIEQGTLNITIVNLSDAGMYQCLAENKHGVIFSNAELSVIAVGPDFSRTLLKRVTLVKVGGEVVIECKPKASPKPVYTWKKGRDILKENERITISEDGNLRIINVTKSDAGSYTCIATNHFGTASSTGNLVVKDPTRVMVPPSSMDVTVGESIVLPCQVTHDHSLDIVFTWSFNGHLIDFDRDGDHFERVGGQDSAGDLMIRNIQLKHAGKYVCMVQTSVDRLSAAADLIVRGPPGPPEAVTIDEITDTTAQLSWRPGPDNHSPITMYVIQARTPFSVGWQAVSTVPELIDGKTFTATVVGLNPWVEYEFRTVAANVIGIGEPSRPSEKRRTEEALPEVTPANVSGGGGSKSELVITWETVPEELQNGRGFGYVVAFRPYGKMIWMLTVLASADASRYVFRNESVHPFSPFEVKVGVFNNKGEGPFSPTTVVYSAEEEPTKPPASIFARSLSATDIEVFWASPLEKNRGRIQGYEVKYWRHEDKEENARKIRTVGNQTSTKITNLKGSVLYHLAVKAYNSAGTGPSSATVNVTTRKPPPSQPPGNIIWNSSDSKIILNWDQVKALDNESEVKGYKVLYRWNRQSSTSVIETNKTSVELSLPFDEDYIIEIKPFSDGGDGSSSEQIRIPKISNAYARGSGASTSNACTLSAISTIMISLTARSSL
Chain of UniProt Q9UBM7 (Q9UBM7 whole entry, looked up): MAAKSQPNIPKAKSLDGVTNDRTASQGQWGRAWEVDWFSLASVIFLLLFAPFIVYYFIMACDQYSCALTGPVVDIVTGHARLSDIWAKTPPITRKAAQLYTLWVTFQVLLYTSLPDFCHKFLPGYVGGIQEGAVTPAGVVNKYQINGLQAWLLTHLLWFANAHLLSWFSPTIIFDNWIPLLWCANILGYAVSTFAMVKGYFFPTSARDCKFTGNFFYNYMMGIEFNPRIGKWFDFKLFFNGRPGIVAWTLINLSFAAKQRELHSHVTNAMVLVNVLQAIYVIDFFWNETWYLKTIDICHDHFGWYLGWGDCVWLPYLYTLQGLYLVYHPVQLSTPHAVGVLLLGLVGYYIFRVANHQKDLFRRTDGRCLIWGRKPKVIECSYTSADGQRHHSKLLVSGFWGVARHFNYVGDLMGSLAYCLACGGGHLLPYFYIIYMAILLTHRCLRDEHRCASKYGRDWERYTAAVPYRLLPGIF
Chain of UniProt Q9BQ75 (Q9BQ75 whole entry, looked up): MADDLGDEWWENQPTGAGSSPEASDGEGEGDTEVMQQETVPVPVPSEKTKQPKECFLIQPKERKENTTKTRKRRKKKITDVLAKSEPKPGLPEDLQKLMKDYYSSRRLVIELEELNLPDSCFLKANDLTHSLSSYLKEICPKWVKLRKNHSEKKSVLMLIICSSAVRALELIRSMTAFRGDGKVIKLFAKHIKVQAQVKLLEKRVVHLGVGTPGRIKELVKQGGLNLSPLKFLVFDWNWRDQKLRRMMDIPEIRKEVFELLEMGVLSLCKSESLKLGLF
Chain of UniProt P17661 (P17661 whole entry, looked up): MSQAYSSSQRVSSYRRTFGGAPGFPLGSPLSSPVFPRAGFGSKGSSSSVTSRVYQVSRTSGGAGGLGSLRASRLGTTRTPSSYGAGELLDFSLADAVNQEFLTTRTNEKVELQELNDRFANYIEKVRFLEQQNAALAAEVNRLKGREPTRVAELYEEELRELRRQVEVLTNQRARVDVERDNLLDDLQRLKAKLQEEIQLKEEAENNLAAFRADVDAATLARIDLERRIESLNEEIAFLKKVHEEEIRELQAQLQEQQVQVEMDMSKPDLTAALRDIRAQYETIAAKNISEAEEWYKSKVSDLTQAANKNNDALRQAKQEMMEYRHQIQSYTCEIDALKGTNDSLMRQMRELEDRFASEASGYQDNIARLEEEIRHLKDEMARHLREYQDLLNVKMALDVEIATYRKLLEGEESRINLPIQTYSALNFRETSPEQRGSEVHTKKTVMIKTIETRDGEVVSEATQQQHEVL
Chain of UniProt Q9UJA2 (Q9UJA2 whole entry, looked up): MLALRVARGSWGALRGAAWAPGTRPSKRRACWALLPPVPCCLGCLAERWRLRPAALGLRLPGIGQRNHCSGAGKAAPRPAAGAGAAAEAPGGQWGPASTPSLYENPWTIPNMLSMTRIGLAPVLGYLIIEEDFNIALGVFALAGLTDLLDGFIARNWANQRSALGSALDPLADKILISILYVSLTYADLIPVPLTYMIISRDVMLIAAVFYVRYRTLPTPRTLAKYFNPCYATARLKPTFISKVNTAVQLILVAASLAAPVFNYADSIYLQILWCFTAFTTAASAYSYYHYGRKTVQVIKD

Target	log2 fold change
DHRS13 (UniProt Q6UX07)	0.059
COL6A3 (UniProt P12111)	0.002
CSPP1 (UniProt Q1MSJ5)	-0.027
DLD (UniProt P09622)	0.004
CMSS1 (UniProt Q9BQ75)	0.038
CRLS1 (UniProt Q9UJA2)	0.172
DALRD3 (UniProt Q5D0E6)	0.074
CNTN4 (UniProt Q8IWV2)	-0.09
DDX54 isoform 2 (UniProt Q8TDD1)	-0.006
CNOT2 (UniProt F8VRS8)	0.152
DDX4 (UniProt Q9NQI0)	0.101
DNM2 isoform 4 (UniProt P50570)	0.047
CNK3/IPCEF1 isoform 2 (UniProt G9CGD6)	0.06
COQ9 (UniProt O75208)	0.002
DNAAF5 (UniProt Q86Y56)	0.129
COPS9 (UniProt Q8WXC6)	-0.139
CLIP1 isoform 2 (UniProt P30622)	-0.035
DES (UniProt P17661)	0.03
DONSON (UniProt Q9NYP3)	-0.123
CYP4V2 (UniProt Q6ZWL3)	-0.038
CSAD isoform 3 (UniProt Q9Y600)	0.075
DHCR7 (UniProt Q9UBM7)	0.03

compound: O=C1NC(=O)C(c2cnc3ccccn23)=C1c1cn2c3c(cc(F)cc13)CN(C(=O)N1CCCCC1)CC2; assay: as above
In short: as §1

Target	log2 fold change
DHRS13 (UniProt Q6UX07)	-0.001
CSRP2 (UniProt Q16527)	0.016
CSNK2A1 (UniProt P68400)	-0.046
DDR1 isoform 5 (UniProt Q08345)	-0.026
COL6A3 (UniProt P12111)	-0.093
CSDE1 isoform 3 (UniProt O75534)	-0.1
CSPP1 (UniProt Q1MSJ5)	0.043
DLD (UniProt P09622)	0.008
CMSS1 (UniProt Q9BQ75)	-0.024
CRLS1 (UniProt Q9UJA2)	0.036
CNTN4 (UniProt Q8IWV2)	0.274
DDX54 isoform 2 (UniProt Q8TDD1)	-0.008
CLASP2 (UniProt O75122)	0.194
CSNK1D (UniProt P48730)	-0.002
CLIP1, A0A3B3ITA2	0.068
DNM2 isoform 4 (UniProt P50570)	-0.014
CHMP4A (UniProt H0YIN6)	0.287
COQ9 (UniProt O75208)	0.031
DNAAF5 (UniProt Q86Y56)	0.02
CINP isoform 3 (UniProt Q9BW66)	0.043
CLIP1 isoform 2 (UniProt P30622)	0.002
DES (UniProt P17661)	0.05
DONSON (UniProt Q9NYP3)	0.032
CYP4V2 (UniProt Q6ZWL3)	0.034
CSAD isoform 3 (UniProt Q9Y600)	0.039
DHCR7 (UniProt Q9UBM7)	-0.004

compound: c1cn2cc(-c3ccc4cn[nH]c4c3)nc(Nc3ccc(N4CCOCC4)cc3)c2n1 [entospletinib]; assay: as above
In short: as §1

Target	log2 fold change
DESI2 (UniProt Q9BSY9)	0.116
CSRP2 (UniProt Q16527)	-0.132
CSNK2A1 (UniProt P68400)	0.213
DDR1 isoform 5 (UniProt Q08345)	-0.153
CSPP1 (UniProt Q1MSJ5)	0.003
DLD (UniProt P09622)	0.01
CMSS1 (UniProt Q9BQ75)	-0.013
DALRD3 (UniProt Q5D0E6)	-0.046
CNTN4 (UniProt Q8IWV2)	0.06
CXCL14 (UniProt O95715)	0.033
DDX54 isoform 2 (UniProt Q8TDD1)	-0.009
CLASP2 (UniProt O75122)	-0.073
DDX4 (UniProt Q9NQI0)	0.011
CSNK1D (UniProt P48730)	-0.076
DNM2 isoform 4 (UniProt P50570)	-0.02
CNK3/IPCEF1 isoform 2 (UniProt G9CGD6)	0.008
COQ9 (UniProt O75208)	-0.012
DNAAF5 (UniProt Q86Y56)	-0.012
CPLX1 (UniProt O14810)	0.119
CINP isoform 3 (UniProt Q9BW66)	0.009
CLIP1 isoform 2 (UniProt P30622)	-0.151
DES (UniProt P17661)	0.027
DHCR7 (UniProt Q9UBM7)	0.078

Reference: the supplement of paper PMC10849652
